Screening data (PubChem)
HT1080NT lethal = qHTS for induction of synthetic lethality in tumor cells producing 2HG: qHTS for the HT-1080-NT fibrosarcoma cell line; HT-1080-NT fibrosarcoma viability, CellTiter-Glo ATP luminescence, 48 h; Potency, µM (titrated, usually from 46.1 µM), hits mostly cytotoxic; 360,000 compounds, 1.6% hits;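 further: NT is the 2HG producing partner of a matched IDH1 knockdown line; nearly all actives have a fitted effect of over 55% in size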
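Read-out is CellTiter-Glo luminescence after 10 minutes at room temperature, following 48 hours' compound treatment of HT-1080-NT cells (750 cells/well, RPMI, 5% FBS, 37 degrees C).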
HT1080 IDH1KD tx = qHTS for induction of synthetic lethality in tumor cells producing 2HG: qHTS for the HT-1080-IDH1KD cell line; HT-1080 IDH1 knockdown viability, ATP luminescence, 48 h; Potency, µM (top dose mostly 46.1 µM), actives largely listed as cytotoxic; 360,000 compounds, 2% hits
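After a 2 h attachment period, IDH1KD HT-1080 cells took pin-transferred compound for 48 h at 37 °C; ATP-based luminescence after 10 min room-temperature reagent incubation reported viability.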
DT40 TDP1 CPT = qHTS for Inhibitors of human tyrosyl-DNA phosphodiesterase 1 (TDP1): qHTS in cells in presence of CPT | chicken DT40 Tdp1-/-;hTDP1 cells + 20 nM CPT, ATP luminescence, 48 h | Potency, µM (top dose mostly 46.2 µM), actives largely listed as inhibitors | 420,000 compounds, 12% hits; further: nearly all actives have a fitted effect of over 55% in size
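Chicken DT40 Tdp1-/- cells stably complemented with human TDP1 were seeded at 400 cells/well in medium containing 20 nM camptothecin, exposed to pin-transferred compounds, and grown at 37 °C for at least 48 hr. Viability was read as ATP luminescence.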
DT40 TDP1 no CPT = qHTS for Inhibitors of human tyrosyl-DNA phosphodiesterase 1 (TDP1): qHTS in cells in absence of CPT | DT40 Tdp1-/- hTDP1 cells, no CPT, ATP luminescence, 48 h | Potency, µM (highest dose often 46.2 µM), actives largely listed as inhibitors | 420,000 compounds, 15% hits; further: nearly all actives have a fitted effect of over 55% in size
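Luminescent ATP content (CellTiter-Glo) served as the growth readout. Knockout chicken DT40 cells expressing human TDP1 were exposed to compounds without camptothecin for a minimum 48 hr at 37 °C.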
IL1B secr inh = qHTS for Inhibitors of Inflammasome Signaling: IL-1-beta AlphaLISA Primary Screen; THP-1 LPS/ATP IL-1B secretion, AlphaLISA, 16 h; active compounds read low; activity change, % at 57.5 µM; 360,000 compounds, 4.7% hits; in the data active means activity change below about -50%; inconclusive means mostly about -30% to -49%
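THP-1 cells pretreated 1 hr with compounds (up to 57.5 uM final), then stimulated with LPS (250 ng/mL final) plus ATP (1.25 mM final); secreted IL-1B measured by AlphaLISA after 16 hr, decreased signal indicating inhibition.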
Hits are given with their value; 0 = inactive; ? = inconclusive; - = no result shown; ! = a repeat was not active; [ ] = another dose, or the depositor's remark. Only some compounds are listed: those with a hit (about 19% of all), similar ones and a draw of the others. Unless noted, the call rests on the fitted dose curve; in most records, active means well fitted curve in the direction sought with a large enough effect; inconclusive means small, poorly fitted or top-dose-only effect, or another doubt; inactive means no such curve, though single readings can be large; an effect the other way counts as inactive or inconclusive.

SMILES | HT1080NT lethal | HT1080 IDH1KD tx | DT40 TDP1 CPT | DT40 TDP1 no CPT | IL1B secr inh
CN(C)C(=O)CCc1ccc2c3c([nH]c2c1)[C@]1(CCC2CCCC2)[C@@H](C(=O)N2CCOCC2)C[C@H](CC(=O)NCCCn2ccnc2)C(=O)N1CC3 | 0 | 0 | 0 | 0 | 0
O=C1OCCC1Sc1nnnn1-c1ccc(Cl)cc1 (centres undefined) | 0 | 0 | 0 | 0 | 0
O=C(NCc1ccc(OC(F)(F)F)cc1)C1CC(c2cccc(F)c2)=NO1 (centres undefined) | 0 | 0 | 0 | 0 | 0
O=C(CN1CCOCC1)Nc1nc(-c2ccc(Cl)cc2)cs1 | 0 | 0 | 16µM | 21µM | ?
O=C(O)c1cccc(Nc2nc(N3CCOCC3)nc(N3CCOCC3)n2)c1 | 0 | 0 | ? | 0 | 0
COc1ccccc1/C=N/NC(=O)CSc1ccc2ccccc2n1 | ? | ? | ? | ? | 0
CCc1ccccc1NC(=O)Nc1cc(F)ccc1F | 0 | 0 | ? | 0 | 0
CCOc1ccc(C(=O)CSc2nc3cc(C(=O)NC4CCCC4)ccc3c(=O)n2CC2CCCO2)cc1 (centres undefined) | - | - | 0 | 0 | -
CCCCCCc1c(C)c2ccc(OCC(=O)N3CCC[C@H]3C(=O)O)c(C)c2oc1=O | 0 | 0 | 0 | 0 | 0
Cc1noc(C)c1CSCC(=O)Nc1nc2c(F)cc(F)cc2s1 | 0 | 0 | ? | 23.1µM | 0
CCC(=O)Nc1ccc(NC(=S)Nc2ccccc2)cc1 | 0 | 0 | 0 | 0 | 0
CN(C)S(=O)(=O)c1ccc(NC(=O)N2CCN(c3ccccc3Cl)CC2)cc1 | 0 | 0 | 0 | ? | ?
OC(COc1ccccc1)CN1C2=NCCCN2c2ccccc21 (centres undefined) | 0 | 0 | ? | 10µM | 0
O=C(/C=C/c1cccc(F)c1)NC1CCN(Cc2ccccc2)CC1 | 0 | 0 | 0 | ? | 0
Cc1cccc(C(=O)NNC(=O)c2c(O)c3ccccc3n(C)c2=O)c1 | ? | ? | ? | 29.1µM | 0
Cn1c(SCc2cccnc2)nc2c(c1=O)SCC2 | 0 | 0 | 0 | 0 | 0
CN(CC(=O)NC(=O)NCc1ccccc1)CC(=O)Nc1ccc(Cl)c(C(F)(F)F)c1 | 18µM | ? | 18µM | 21µM | -89
CCN(CC)c1ccc(NS(=O)(=O)c2ccc(-c3coc(C)n3)cc2)c(C)c1 | - | - | 16µM | 18µM | -
CC1(C)CC(=O)C(C=Nc2cccnc2/N=C/C2=C(O)CC(C)(C)CC2=O)=C(O)C1 | 0 | 0 | 4.6µM | ? | 0
O=C(CSc1nc2c(c(C(F)(F)F)n1)CCc1ccccc1-2)NCc1ccco1 | 0 | 0 | 16µM | 26µM | 0
CCN(CC)C(=O)[C@H]1CC(CC(=O)NCC23CC4CC(CC(C4)C2)C3)C(=O)N2CCc3c([nH]c4ccccc34)[C@]12C (some centres undefined) | 0 | 0 | 16µM | 8.2µM | ?
Cc1cccc(NC(=O)CSc2nc3c([nH]c4ccccc43)c(=O)n2C)c1 | 0 | 0 | 8.2µM | 11.6µM | 0
CCN1CCN(c2ccc(NC(=O)c3cccc(OCc4ccccc4)c3)cc2)CC1 | 0 | ? | ? | ? | -80
CC(=O)N1CCN(C(c2ccccc2)c2ccccc2)CC1 | - | - | 0 | 0 | 0
CC(C)[C@H]1COCCS(=O)(=O)N1Cc1ccccc1 | 0 | 0 | ? | 10µM! | 0
SMILES | HT1080NT lethal | HT1080 IDH1KD tx | DT40 TDP1 CPT | DT40 TDP1 no CPT | IL1B secr inh
CNc1cc(-c2cccc(OC)c2F)nc2ccnn12 | 0 | 0 | ? | ? | ?
COc1ccc(F)cc1-c1cc(C(=O)NCc2ccccc2)[nH]n1 | 0 | 0 | 0 | ? | -67.2
COC(=O)c1c(N)n(-c2ccc(OC)c(OC)c2)c2nc3ccccc3nc12 | - | - | 5.8µM | 9.2µM | -
O=C(NCCc1ccccc1)c1cc(Sc2cccc(Cl)c2)nc2ccccc12 | - | - | ? | 16µM | -
CCOc1ccc(-c2cc(C(=O)NCc3ccc(C(F)(F)F)cc3)[nH]n2)c(C)c1 | ? | 0 | 0 | 0 | 0
COc1ccc(-c2cn(-c3ccc(C)cc3C)c(=S)[nH]2)cc1OC | 0 | 0 | ? | 21µM | 0
O=C(Nc1ccc(F)c(F)c1)c1ccc(-n2cncn2)c([N+](=O)[O-])c1 | 0 | 0 | 8.2µM | ? | ?
COc1cccc(CNC(=O)COC(=O)c2ccc(-c3ccc(O)cc3)cc2)c1 | ? | 21µM | ? | 3.3µM | 0
C=CCOc1c(/C=N\NC(N)=O)cccc1OC | 0 | 0 | 0 | 0 | 0
Cc1cccc(N2C(=O)CC(c3ccc(F)cc3)C3=C2COC3=O)c1 (centres undefined) | 0 | 0 | 0 | 0 | 0
Clc1ccc(CN2C3=NCCN3c3ccccc32)cc1 | ? | ? | 13µM | ? | ?
S=c1[nH]nc(-c2ccc(Br)cc2)n1-c1ccc2c(c1)OCCO2 | 0 | 0 | ? | 18µM | 0
Cc1noc(/C=C/N(C)C)c1S(=O)(=O)N(C)Cc1ccc(F)cc1 | 0 | 0 | ? | ? | 0
COC(=O)c1ccc(C2c3c(oc4cc(C)c(C)cc4c3=O)C(=O)N2c2ccccn2)cc1 (centres undefined) | - | - | 0 | 0 | -
CCN(CC)C(=O)Oc1ccc2c(=O)c(-c3ccc(OC)cc3)coc2c1 | 0 | 0 | ? | 23µM | -60
COc1cc(OC)c(OC)cc1/C=N/NC(=O)CCc1c(C)n[nH]c1C | 0 | 0 | 0 | ? | 0
CC12CS(=O)(=O)CC1SC(=S)N2Cc1ccccc1 (centres undefined) | 0 | 0 | 0 | 0 | 0
COc1ccc(OC)c(NC(=O)NNC(=O)COc2ccc([N+](=O)[O-])cc2)c1 | 0 | 0 | 0 | 0 | 0
Cc1ccc(CNC(=O)c2nc(-c3ccc(Cl)cc3)n3c2CCCCC3)cc1 | - | - | ? | 18µM | -
CCN(CC(=O)Nc1cc(Cl)ccc1C)C(=O)c1ccc2c(=O)n3c(nc2c1)CCC3 | 0 | 0 | 0 | 0 | 0
CC(C)NC(=O)C1(C)CCCN1Cc1ccccc1 (centres undefined) | 0 | 0 | 0 | ? | 0
N#CCCN(C(=O)COC(=O)C1CCN(S(=O)(=O)c2ccc3c(c2)OCCO3)CC1)c1ccccc1 | 0 | 0 | 0 | 0 | 0
Cc1ccc(-c2cnc3cc(C)nn3c2)cc1 | 0 | 0 | 0 | ? | 0
CCN1CCc2c(sc(NC(=O)Cc3ccccc3)c2C(N)=O)C1 | 0 | 0 | 0 | 0 | 0
